Laboratory results from PubChem BioAssay (NCATS).
Results filed as inconclusive are left out. The source made the active and inactive calls. Unless noted, calls follow the shape of the dose curve; as a rule, active = well fitted curve in the direction sought with a large enough effect; inconclusive = small, poorly fitted or top-dose-only effect, or another doubt; inactive = no such curve, though single readings can be large; an effect the other way counts as inactive or inconclusive.

Legend:
[1] = S16 Schwann cell PMP22 intronic element firefly luciferase assay (AID 624032); also: nearly all actives have a fitted effect of over 30% in size; also: potency is read from the fitted curve at half-maximal effect
Method in brief: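 Rat S16 Schwann cells stably carrying firefly luciferase driven by a PMP22 intronic element, in 10% FBS, treated 24 h at 37 C. ONE-Glo luminescence normalized to PTC124 control and DMSO (0%); curves classed by r2, magnitude and activity.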

CP194 = assay: qHTS profiling for inhibitors of Plasmodium falciparum proliferation (AID 504749); also: nearly all actives have a fitted effect of over 60% in size; settings: P. falciparum in erythrocytes, SYBR Green DNA, 72 h; series mostly up to 12.8 µM
Method in brief: (§1)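 Each compound contacts P. falciparum-infected red blood cells for 72 h at 37 C; lysis buffer (Tris, EDTA, saponin, Triton X, SYBR Green I) is added and fluorescence measured next morning; values normalized to controls.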

CP215 = assay: as above; settings: P. falciparum in erythrocytes, SYBR Green DNA, 72 h; series mostly up to 28.7 µM
Method in brief: as §1

CP247 = assay: as above; settings: P. falciparum in erythrocytes, SYBR Green DNA, 72 h; series mostly up to 12.8 µM
Method in brief: as §1

CP260 = assay: as above; settings: P. falciparum in erythrocytes, SYBR Green DNA, 72 h; series mostly up to 12.8 µM
Method in brief: as §1

CP266 = assay: as above; settings: P. falciparum in erythrocytes, SYBR Green DNA, 72 h; series mostly up to 28.7 µM
Method in brief: as §1

CP297 = assay: as above; settings: P. falciparum in erythrocytes, SYBR Green DNA, 72 h; series mostly up to 12.8 µM
Method in brief: as §1

CP315 = assay: as above; settings: P. falciparum in erythrocytes, SYBR Green DNA, 72 h; series mostly up to 12.8 µM
Method in brief: as §1

DIV14 = assay: as above; settings: P. falciparum in erythrocytes, SYBR Green DNA, 72 h; series mostly up to 12.8 µM
Method in brief: as §1

DIV17 = assay: as above; settings: P. falciparum in erythrocytes, SYBR Green DNA, 72 h; series mostly up to 12.8 µM
Method in brief: as §1

ICS = assay: as above; settings: P. falciparum in erythrocytes, SYBR Green DNA, 72 h; series mostly up to 12.8 µM
Method in brief: as §1

W2 = assay: as above; settings: P. falciparum in erythrocytes, SYBR Green DNA, 72 h; series mostly up to 12.8 µM
Method in brief: as §1

CP192 = assay: as above; settings: P. falciparum in erythrocytes, SYBR Green DNA, 72 h; series mostly up to 28.7 µM
Method in brief: as §1

[2] = target: Guanine nucleotide-binding protein G(i) subunit alpha-1 (Homo sapiens) (UniProt P63096); assay: qHTS Assay for Inhibitors of RGS12 GoLoco Motif Activity (Green Fluorophore) (AID 879);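 also: negative values mean loss of peptide binding seen as reduced polarization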
Guanine nucleotide-binding protein G(i) subunit alpha-1 (Homo sapiens), sequence (P63096 whole entry, looked up): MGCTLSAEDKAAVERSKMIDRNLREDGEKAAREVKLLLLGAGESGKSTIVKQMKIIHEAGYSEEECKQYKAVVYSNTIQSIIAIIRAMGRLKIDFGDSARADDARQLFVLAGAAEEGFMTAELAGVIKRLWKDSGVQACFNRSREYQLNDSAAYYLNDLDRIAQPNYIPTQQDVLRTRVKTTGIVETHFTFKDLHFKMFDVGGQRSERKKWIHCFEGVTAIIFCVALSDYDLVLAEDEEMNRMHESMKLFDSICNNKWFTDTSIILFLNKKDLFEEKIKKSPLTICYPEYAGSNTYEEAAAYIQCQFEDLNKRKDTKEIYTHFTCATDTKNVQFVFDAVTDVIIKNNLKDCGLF
Method in brief: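 A drop in FITC polarization marked displacement of the FITC-tagged RGS12 GoLoco peptide (10 nM) from Gαi1 (50 nM). Compounds were incubated 10 min at room temperature in Tris pH 7.5 buffer containing 150 mM NaCl, 0.1 mM GDP and 0.05% NP40; unlabeled peptide titration served as control.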

[3] = target: Pyruvate kinase (Leishmania mexicana) (UniProt Q27686); assay: qHTS Validation Assay for Inhibitors of Leishmania Mexicana Pyruvate Kinase (AID 945)
Pyruvate kinase (Leishmania mexicana), sequence (Q27686 2-499 E452W): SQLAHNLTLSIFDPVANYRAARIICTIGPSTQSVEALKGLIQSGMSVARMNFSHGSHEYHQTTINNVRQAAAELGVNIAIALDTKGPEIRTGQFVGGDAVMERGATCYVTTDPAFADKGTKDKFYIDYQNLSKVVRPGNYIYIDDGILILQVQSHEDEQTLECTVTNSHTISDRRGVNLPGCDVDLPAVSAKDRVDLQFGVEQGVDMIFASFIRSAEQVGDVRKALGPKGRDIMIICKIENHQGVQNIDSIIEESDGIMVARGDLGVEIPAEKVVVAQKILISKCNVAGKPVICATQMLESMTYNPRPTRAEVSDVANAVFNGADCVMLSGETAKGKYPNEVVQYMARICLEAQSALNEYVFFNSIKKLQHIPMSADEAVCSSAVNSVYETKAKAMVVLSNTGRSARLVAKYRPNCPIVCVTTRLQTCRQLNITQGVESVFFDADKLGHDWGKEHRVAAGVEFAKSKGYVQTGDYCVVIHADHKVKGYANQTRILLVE
Method in brief: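 The enzyme is a highly purified E451W mutant of LmPYK used at 0.2 nM. It converts 0.5 mM PEP and 0.1 mM ADP over 1 h at room temperature; product ATP is quantified by luciferase luminescence relative to DMSO controls.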

[4] = target: Pyruvate kinase PKM (Homo sapiens) (UniProt P14618); assay: qHTS Assay for Activators of Human Muscle Pyruvate Kinase (AID 954; active = well fitted curve in the direction sought with a large enough effect, not every such curve was filed as active)
Pyruvate kinase PKM (Homo sapiens), sequence (P14618 whole entry, looked up): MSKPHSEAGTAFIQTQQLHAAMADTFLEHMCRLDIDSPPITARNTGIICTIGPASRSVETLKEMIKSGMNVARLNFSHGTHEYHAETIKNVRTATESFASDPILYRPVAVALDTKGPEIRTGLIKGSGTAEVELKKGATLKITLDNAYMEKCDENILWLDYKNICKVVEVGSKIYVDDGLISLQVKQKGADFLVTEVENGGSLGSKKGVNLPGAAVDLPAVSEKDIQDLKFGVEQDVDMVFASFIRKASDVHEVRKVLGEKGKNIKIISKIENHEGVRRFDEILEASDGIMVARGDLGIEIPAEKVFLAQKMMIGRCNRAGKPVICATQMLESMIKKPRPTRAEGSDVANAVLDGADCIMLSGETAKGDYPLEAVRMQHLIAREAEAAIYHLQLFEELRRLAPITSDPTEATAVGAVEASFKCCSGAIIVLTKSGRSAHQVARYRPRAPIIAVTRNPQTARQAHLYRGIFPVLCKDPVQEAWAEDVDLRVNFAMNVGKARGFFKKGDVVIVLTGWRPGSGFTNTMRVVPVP
Method in brief: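 PKM2, human, >95% pure, 0.1 nM; PEP 0.5 mM (Km), ADP 0.1 mM; 50 mM imidazole pH 7.2, 50 mM KCl, 0.01% Tween 20, 0.05% BSA; 1 h RT; luciferase luminescence readout.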

[5] = target: Alpha-galactosidase A (Homo sapiens) (UniProt P06280); assay: Counterscreen for Glucocerebrosidase Inhibitors: qHTS Assay for Human alpha-Galactosidase at pH 4.5 (AID 992)
Alpha-galactosidase A (Homo sapiens), sequence (P06280 whole entry, looked up): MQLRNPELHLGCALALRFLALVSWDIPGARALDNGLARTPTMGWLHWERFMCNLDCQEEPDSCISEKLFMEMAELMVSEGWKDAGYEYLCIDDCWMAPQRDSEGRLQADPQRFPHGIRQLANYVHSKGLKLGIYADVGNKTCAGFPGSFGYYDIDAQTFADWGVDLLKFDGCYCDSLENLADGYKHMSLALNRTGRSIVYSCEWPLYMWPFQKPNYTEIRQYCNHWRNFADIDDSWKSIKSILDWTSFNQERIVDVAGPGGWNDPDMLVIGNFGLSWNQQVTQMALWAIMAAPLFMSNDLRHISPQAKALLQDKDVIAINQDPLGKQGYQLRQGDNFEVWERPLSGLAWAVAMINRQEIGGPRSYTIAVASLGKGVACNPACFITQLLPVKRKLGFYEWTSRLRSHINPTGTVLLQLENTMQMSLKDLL
Method in brief: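 Fluorogenic 4-MU alpha-D-galactoside (80 uM) hydrolysis, 2 nM enzyme, pH 4.5 citrate buffer + 0.005% Tween-20; 20 min RT; NaOH/glycine pH 10 stop; Ex365/Em440. Compounds titrated 0.7 nM–77 uM; Hill-equation AC50.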

[6] = target: alpha-glucosidase (Oryza sativa, rice) (UniProt Q653V4); assay: Counterscreen for Glucocerebrosidase Inhibitors: qHTS Assay for Rice alpha-Glucosidase at pH 5.0 (AID 997)
Method in brief: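 Endpoint fluorogenic assay at pH 5.0: compounds (0.7 nM to 77 uM) titrated against 4 nM rice enzyme and 400 uM 4-MU-alpha-glucoside for 20 min at room temperature; NaOH/glycine stop, read ex 365/em 440 nm, Hill-fitted AC50.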

[7] = target: Cytochrome P450 3A4 (Homo sapiens) (UniProt P08684); assay: qHTS Assay for Activators of Cytochrome P450 3A4 (AID 885); also: nearly all actives have a fitted effect of over 65% in size
Cytochrome P450 3A4 (Homo sapiens), sequence (P08684 whole entry, looked up): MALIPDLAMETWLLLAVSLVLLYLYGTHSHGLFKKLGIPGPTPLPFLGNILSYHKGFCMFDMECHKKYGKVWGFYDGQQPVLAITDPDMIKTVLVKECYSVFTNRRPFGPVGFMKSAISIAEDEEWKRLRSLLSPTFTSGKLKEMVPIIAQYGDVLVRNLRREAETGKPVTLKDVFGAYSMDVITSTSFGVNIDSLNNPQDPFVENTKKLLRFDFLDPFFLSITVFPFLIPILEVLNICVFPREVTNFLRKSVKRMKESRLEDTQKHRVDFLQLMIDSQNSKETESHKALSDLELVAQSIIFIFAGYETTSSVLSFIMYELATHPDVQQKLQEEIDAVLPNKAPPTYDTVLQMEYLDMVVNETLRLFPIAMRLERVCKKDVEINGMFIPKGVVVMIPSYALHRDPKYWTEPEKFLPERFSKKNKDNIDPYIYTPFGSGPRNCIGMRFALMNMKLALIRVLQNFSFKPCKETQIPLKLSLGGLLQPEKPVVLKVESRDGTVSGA
Method in brief: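 Activators are scored by enhanced luminescence from CYP3A4 conversion of luciferin-PPXE (25uM, equal to KM) to luciferin, after 60 min at RT with an NADPH-regenerating system.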

Measured: Potency

CN[C@@H]1[C@H](O[C@@H]2O[C@H](CO)[C@@H](N)[C@H](O)[C@@H]2O)O[C@H]2C[C@@H](N)[C@@H](O[C@H]3[C@@H](O)[C@H](O)[C@H](N)C[C@@H]3N)O[C@H]2[C@H]1O
not listed: CP192 | [2] | [3] | [4] | [5] | [6] | [7]
inactive: all other assays above

C[n+]1ccccc1/C=N\O
not listed: [2] | [3] | [4] | [5] | [6] | [7]
inactive: all other assays above

Cn1c(=O)c2c(ncn2C[C@@H](O)CO)n(C)c1=O
not listed: [2] | [3] | [4] | [5] | [6] | [7]
inactive: all other assays above

CCN1CCC[C@@H]1CNC(=O)c1cc(S(N)(=O)=O)ccc1OC
inactive: [2] | [3] | [4] | [5] | [6]

CO/N=C(/C(=O)NC1C(=O)N2C(C(=O)O)=C(CSc3nc(=O)c(O)nn3C)CSC12)c1csc(N)n1 (stereo not drawn)
not listed: DIV14 | W2 | [2] | [3] | [4] | [5] | [6] | [7]
inactive: all other assays above

COc1ccc(C[C@@H]2c3cc(OC)c(OC)cc3CC[N@+]2(C)CCC(=O)OCCCCCOC(=O)CC[N@@+]2(C)CCc3cc(OC)c(OC)cc3[C@H]2Cc2ccc(OC)c(OC)c2)cc1OC
not listed: [1] | CP192 | [2] | [3] | [4] | [5] | [6]
inactive: all other assays above

CN(C)[C@H]1C(=O)C(C(=O)NCN2CCCC2)=C(O)[C@]2(O)C(=O)C3=C(O)c4c(O)cccc4[C@@](C)(O)[C@H]3C[C@@H]12
not listed: [1] | [2] | [3] | [4] | [5] | [6] | [7]
inactive: all other assays above

CC[C@H](NC(C)C)[C@H](O)c1ccc(O)c(O)c1
active: [1] 11.4 µM
not listed: CP247 | CP260 | DIV14 | DIV17 | ICS | W2
inactive: all other assays above

COc1c2ccoc2nc2c(OC)c(OC[C@H](O)C(C)(C)O)ccc12
inactive: [7]

CCN[C@@H]1C[C@H](C)S(=O)(=O)c2sc(S(N)(=O)=O)cc21
not listed: [2] | [3] | [4] | [5] | [6] | [7]
inactive: all other assays above

CC(=O)Oc1cc(OC(C)=O)c2c(c1)OC(c1ccc(OC(C)=O)c(OC(C)=O)c1)C(OC(C)=O)C2 (stereo not drawn)
inactive: [7]

O=c1[nH]c(=O)n([C@@H]2C[C@H](O)[C@H](CO)O2)cc1I
active: [1] 2.45 µM
not listed: [2] | [3] | [4] | [5] | [6] | [7]
inactive: all other assays above

CN(C)CC[C@H](c1ccc(Br)cc1)c1ccccn1
inactive: [2] | [3] | [4] | [5] | [6]

C[C@@H](C(=O)O)c1ccc(C(=O)c2cccs2)cc1
not listed: CP266 | [2] | [3] | [4] | [5] | [6] | [7]
inactive: all other assays above

C=C1C2CC[C@@]3(C)C(c4ccoc4)OC(=O)C[C@@]13OC1CC(O)C(C)(C)C(CC(=O)OC)[C@@]12C (stereo partly drawn)
inactive: [7]

O=c1[nH]cnc2c1ncn2C1OC(CO)C(O)C1O (stereo not drawn)
not listed: CP315 | CP192 | [2] | [3] | [4] | [5] | [6] | [7]
inactive: all other assays above

O=C(O)[C@H]1CCCN(CCC=C(c2ccccc2)c2ccccc2)C1
inactive: [2] | [3] | [4] | [5] | [6]

CC(=O)N(CC(O)CN(C(C)=O)c1c(I)c(C(=O)NC[C@@H](O)CO)c(I)c(C(=O)NC[C@@H](O)CO)c1I)c1c(I)c(C(=O)NC[C@@H](O)CO)c(I)c(C(=O)NC[C@@H](O)CO)c1I
inactive: CP192 | CP194 | CP215 | CP247 | CP260 | CP266 | CP297 | CP315 | DIV17 | ICS
